Sampled rows, rich in hits. Any-hit rate of the full collection: about 2.8%.
TRPM1 prom inh: reduces MITF-dependent TRPM1 promoter luciferase signal; SK-MEL-5 TRPM1 promoter luciferase, 24 h; AID 488899; inhibition, % at 12.5 µM; 330,000 compounds, 0.83% hits;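 active = mean inhibition across replicates of 60% or more, whatever share of single replicates reaches that level; inconclusive = some that reach 60%, reason not given; inactive = mean inhibition across replicates below 60%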
CF NFkB block: blocks PAF-induced NF-kB reporter in cystic fibrosis cells | KKLEB NF-kB-GFP reporter, GFP fluorescence overnight | inhibition, % at 5 µM | 360,000 compounds, 0.86% hits | AID 588850;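 active = at least 50% inhibition at 5 µM, scaled per plate between neutral and stimulator controls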;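 also: PAF is a Pseudomonas aeruginosa culture filtrate used as stimulus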
KKLEB cytotox: CF airway cell cytotoxicity counter-screen; 360,000 compounds, 0.36% hits; KKLEB CF airway cells viability, ATPlite luminescence, overnight; active compounds read low; cells stimulated with P. aeruginosa culture filtrate; activity change (cytotoxicity), % at 5 µM;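 active = corrected activity change at or below -50% at 5 µM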
Shn3 3UTR inh: inhibitors of Schnurri-3 3'UTR reporter in osteoblasts; Clone20 osteoblast Shn3 3'UTR firefly luciferase, 24 h; inhibition, % at 12.5 µM; 360,000 compounds, 0.52% hits;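 active = mean inhibition of at least 75% with every replicate also reaching 75%; inconclusive = mean inhibition at least 75% but some replicate below; inactive = mean inhibition below 75%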
Peg3 promoter: Peg3 promoter activity inhibition. HeLa PEG-Prom luciferase reporter, luminescence, overnight. inhibition, % at 20 µM. 360,000 compounds, 1.7% hits. AID 588405;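 active = inhibition of at least 50% at 20 µM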
HIF-2a block: inhibitors of HIF-2a | 786-0 RCC cells HIF-2a reporter, luciferase luminescence, overnight | inhibition, % at 18.8 µM | 360,000 compounds, 0.72% hits | AID 624352;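 active = inhibition of the luminescence signal of 40% or more relative to plate controls, in a single-dose primary screen at 18.75 µM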
Large screens that a line does not name were inactive.

Nc1nc(NCCCN2CCOCC2)nc(Nc2ccccc2F)c1[N+](=O)[O-]	none
CC(=O)O[C@]1(C(C)=O)CCC2C3C=C(C)C4=CC(=O)CC[C@]4(C)C3CC[C@@]21C (stereo partly drawn)	CF NFkB block 52
Cc1ccc(S(=O)(=O)N2CCN(C(=O)C3CCN(c4ncnc5sc(C)c(C)c45)CC3)CC2)c(C)c1	Shn3 3UTR inh 92
CC(C)NC(=O)C1(C)CN(S(C)(=O)=O)CC(=O)N1Cc1cccc(C(F)(F)F)c1 (stereo not drawn)	none (no result: TRPM1 prom inh, CF NFkB block, KKLEB cytotox, Shn3 3UTR inh, Peg3 promoter)
CC(=O)OCC(=O)C1(O)CCC2C3CCC4=CC(=O)CCC4(C)C3C(O)CC21C (stereo not drawn)	CF NFkB block 60
CC(C)=CCc1cc([C@@H]2COc3c(ccc4c3C=CC(C)(C)O4)C2)c(O)cc1O	Shn3 3UTR inh 92, Peg3 promoter 84
COc1ccc(/C=C/CN2CCC(C(=O)NC(c3ccc(F)cc3)c3ccc4ccccc4n3)CC2)cc1 (stereo not drawn)	Peg3 promoter 102 (no result: TRPM1 prom inh)
O=C(O)CCn1c(=O)[nH]c(=O)n(CCC(=O)O)c1=O	Peg3 promoter 89
CCC(C)Sc1cc(-c2nc3ccc(C)cn3c2NCc2ccccc2)ccc1OC (stereo not drawn)	CF NFkB block 57.5, Shn3 3UTR inh 97.0, Peg3 promoter 95.9
CC1C/C(=C/c2cccn2C)C(=O)/C(=C/c2cccn2C)C1 (stereo not drawn)	none
O=C(COC(=O)c1sc2ccccc2c1Cl)NCC1CCCCC1	Peg3 promoter 59
CCCCCCCC(=O)OCC(=O)[C@@]1(O)CC[C@H]2[C@@H]3CCC4=CC(=O)CC[C@]4(C)[C@H]3[C@@H](O)C[C@@]21C	CF NFkB block 61
Cc1ccc(NC(=O)c2cc(-c3cc(Cl)ccc3C)n[nH]2)cc1NS(C)(=O)=O	none (no result: TRPM1 prom inh)
c1coc(-c2nc(N=C3N=c4ccccc4=N3)[nH]c2-c2ccco2)c1	none (no result: TRPM1 prom inh)
N#Cc1cnn2c1nc(N1CCCCC1)c1ccccc12	Peg3 promoter 51
c1ccc2cc(C3OCC4(CCCC4)CO3)ccc2c1	none (no result: TRPM1 prom inh)
COc1cccc(N2CCN(c3ncnc4c3[nH]c3ccc(F)cc34)CC2C)c1 (stereo not drawn)	TRPM1 prom inh 80, CF NFkB block 88, Shn3 3UTR inh 96, Peg3 promoter 114
COc1ccc(C(=O)N/N=C/c2c[nH]c3ccccc23)cc1	none
CCOC(=O)C1=C(C)N=c2s/c(=C\c3ccc(O)c([N+](=O)[O-])c3)c(=O)n2C1c1ccccc1OC (stereo not drawn)	Peg3 promoter 53
C#CCOCCOCCOCCNc1nc(N2CCN(C(=O)CCCCCCCCCCNC(=O)[C@H](CCCCN)n3cc(CCO)nn3)CC2)nc(N2CCN(C(=O)CCCCCCCCCCNC(=O)[C@H](CCCN=C(N)N)n3cc(C[C@@H](C)CC)nn3)CC2)n1	TRPM1 prom inh 77.1
COc1cc(CNCc2ccc(OC)c(OC)c2OC)cc(OC)c1	Peg3 promoter 71
CCCCOc1ccc(C(=O)N/N=C/c2ccc(OCCN3CCCCC3)c(OC)c2)cc1	Peg3 promoter 65
CCOc1ccc(CSC(=N)N)cc1	none
CC(NCC(O)COc1ccc(S(=O)(=O)N2CCOCC2)cc1)c1ccccc1 (stereo not drawn)	none
CN(C)c1ccc(/C=C/c2nc3ccccc3c(=O)[nH]2)cc1	KKLEB cytotox -77
CC(C)Nc1nc(Cl)nc(N(C#N)CN2C(=O)c3ccccc3C2=O)n1	Peg3 promoter 95
C=CCN(C(=O)CSc1nc2c(sc3ccccc32)c(=O)n1CCN(CC)CC)c1ccccc1	Peg3 promoter 64
Nc1nc(CCl)nc(N(c2ccccc2)c2ccccc2)n1	CF NFkB block 70, KKLEB cytotox -73 (no result: TRPM1 prom inh)
COC(=O)[C@H](CC(C)C)NC(=O)NCCC1=CCCCC1	none
O=C(/C=C/c1ccnc2ccccc12)c1cccs1	CF NFkB block 61, Peg3 promoter 102
O=[N+]([O-])c1ccc(Sc2ncccn2)c([N+](=O)[O-])c1	none
CCC(C)Nc1nc(Cl)nc(N(C#N)CN2C(=O)c3ccccc3S2(=O)=O)n1 (stereo not drawn)	TRPM1 prom inh 69
COc1cccc2c1C(=O)c1c(O)c3c(c(O)c1C2=O)C[C@@](O)(C(=O)CO)C[C@@H]3O[C@H]1C[C@H](N)[C@@H](O)[C@H](C)O1	TRPM1 prom inh 83, CF NFkB block 70, KKLEB cytotox -54, Peg3 promoter 94
Cc1cc(Sc2nnc(/N=C/N(C)C)s2)c2ccccc2n1	CF NFkB block 59
O=C(Nc1cccc(NC(=O)c2cccs2)c1)c1ccc2c(c1)OCCO2	none
CN(C)CCC(=O)C(Cc1ccccc1)c1ccccc1 (stereo not drawn)	Peg3 promoter 89
O=C(NCC1CCCO1)C(c1ccncc1)N(Cc1cccs1)C(=O)Cn1nnc(-c2ccc(F)cc2)n1 (stereo not drawn)	none
CC1CCC(NC(=O)CCS(=O)(=O)c2ccc3c(c2)CCN3C(=O)C2CC2)CC1 (stereo not drawn)	none
C#CCOCCOCCOCCNc1nc(N2CCN(C(=O)CCCCCCCCCCNC(=O)Cn3cc(C[C@@H](C)O)nn3)CC2)nc(N2CCN(C(=O)CCCCCCCCCCNC(=O)[C@H](CCCCN)n3cc(C[C@@H](C)CC)nn3)CC2)n1	TRPM1 prom inh 82.7, Peg3 promoter 99.2
CCN1C(=O)[C@H]2[C@H]3CN=C(SCc4ccc(C)cc4)N3[C@@](C)(C(=O)OC)[C@H]2C1=O	none
Cc1c(CN(C)C)c2c(n1Cc1ccccc1)C(=O)c1ccc(Br)cc1-2	Peg3 promoter 67
CC(C)(CO)NCc1ccccc1OCC(=O)Nc1ccccc1	none
Cc1csc(NC(=O)CSc2nnc(-c3ccc(Cl)cc3)n2N)n1	none
O=C1NC(Cc2ccc(O)cc2)c2nc3ccc(Br)cc3c(=O)n2-c2cc3ccccc3cc21 (stereo not drawn)	none (no result: TRPM1 prom inh)
Cc1cccn2c(=O)c3cc(C(=O)NC4CCCCC4)c(=N)n(Cc4ccccc4)c3nc12	Peg3 promoter 54
C/C(=N\NC(=O)c1nnn(-c2nonc2N)c1CN(C)c1ccccc1)c1cccnc1	none
O=[N+]([O-])c1ccc2c(c1)C(N1CCN(CCO)CC1)Cc1ccc(F)cc1S2 (stereo not drawn)	none (no result: TRPM1 prom inh)
COc1ccc(/C=N/NC(=O)c2ccc3ccccc3c2)cc1OS(=O)(=O)c1ccc(NC(C)=O)cc1	CF NFkB block 61, Peg3 promoter 62
CCOc1cc(/C=N/NC(N)=O)cc(Br)c1OCc1ccccc1F	none
CCCC(=O)NC(c1cccs1)c1cc(Cl)c2cccnc2c1O (stereo not drawn)	none
NC1=NC[C@H](Cc2ccccc2)N1CCCCC1CCCCC1	Peg3 promoter 71
O=C(CCN1C(=O)/C(=C/c2cccs2)SC1=S)Nc1ccccc1O	none
O=C(Nc1cccc(F)c1)/C(=C/c1ccco1)NC(=O)c1ccco1	none
CNc1ccccc1C(C)(C)c1cc(-c2cccc(Br)c2)no1	Shn3 3UTR inh 86.5
CC(C)(C)c1ccc(O)c(N=Cc2cc(Br)ccc2O)c1	HIF-2a block 52
